Laboratory results from PubChem BioAssay (Tox21).
A number with no mark means an inactive call. Inconclusive results are not listed. A call without a number means that no potency is given here. Activity calls are given as the source filed them. Unless noted, the call rests on the fitted dose curve; in most records, active means well fitted curve in the direction sought with a large enough effect in the repeat runs; inconclusive means weak or mixed curves; inactive means no such curve, though single readings can be large; an effect the other way counts as inactive or inconclusive.

Assays:
[1] = A CellTox Green Cytotoxicity Assay to monitor cytotoxicity in HEK293 cells - 32 hour (AID 1224881); further: nearly all actives have a fitted effect of over 40% in size; further: potency means the concentration at half of the fitted maximal effect
Summary of the method: (§1)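 Dead-cell fluorescence measured kinetically: asymmetric cyanine dye, HEK293, 600 cells/well, 5 h settle, 23 nL cpd/DMSO, 37 C, reads 0–40 h every 8 h.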

[2] = A CellTox Green Cytotoxicity Assay to monitor cytotoxicity in HepG2 cells - 0 hour (AID 1224882); further: nearly all actives have a fitted effect of over 35% in size; further: potency means the concentration at half of the fitted maximal effect
Summary of the method: (§2)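 First, HepG2 cells (600/well) mixed with reagent were plated; second, after 5 h at 37 C they received compounds via pintool; third, fluorescence was measured at 0 h through 40 h at 8 h intervals.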

[3] = A CellTox Green Cytotoxicity Assay to monitor cytotoxicity in HEK293 cells - 8 hour (AID 1224884); further: nearly all actives have a fitted effect of over 35% in size
Summary of the method: as §1

[4] = qHTS RealTime-Glo MT Cell Viability Assay in HEK293 cells - 24 hour (AID 1224886); further: nearly all actives have a fitted effect of over 50% in size; further: potency means the concentration at half of the fitted maximal effect
Summary of the method: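 Viability tracked continuously by luminescence as live cells reduce a prosubstrate for NanoLuc; HEK293 cells preincubated 5 h, compound-treated at 37 C, and read at 0, 8, 16, 24, 32 and 40 h.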

[5] = qHTS RealTime-Glo MT Cell Viability Assay in HEK293 cells - 8 hour (AID 1224887); further: top concentration of the series differs between compounds; nearly all actives have a fitted effect of over 50% in size
Summary of the method: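 600 HEK293 cells per well, dispensed already mixed with RealTime-Glo MT reagents. Compound dosing came 5 h later. The same wells were read for luminescence at 0, 8, 16, 24, 32 and 40 h of exposure at 37 C.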

[6] = A CellTox Green Cytotoxicity Assay to monitor cytotoxicity in HEK293 cells - 16 hour (AID 1224888); further: nearly all actives have a fitted effect of over 35% in size
Summary of the method: as §1

[7] = qHTS RealTime-Glo MT Cell Viability Assay in HepG2 cells - 0 hour (AID 1224889); further: nearly all actives have a fitted effect of over 50% in size
Summary of the method: (§3)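 Viability was tracked continuously by NanoLuc luminescence from prosubstrate reduced by living HepG2 cells, at successive time points over 40 h of compound exposure. Cells with reagent were preincubated 5 h at 37 °C before compound addition.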

[8] = qHTS assay to identify small molecule antagonists of the estrogen receptor alpha (ER-alpha) signaling pathway using the BG1 cell line in the presence of 0.1 nM 17-beta-estradiol - cell viability counter screen (AID 1259241); further: nearly all actives have a fitted effect of over 40% in size
Summary of the method: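 Live-cell protease activity (CellTiter-Fluor fluorescence, 30 min) was read in the same wells after VM7Luc4E2 cells had been exposed to compounds with 0.1 nM 17beta-estradiol for 22 hr at 37C.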

[9] = qHTS assay to identify small molecule antagonists of the androgen receptor (AR) signaling pathway using the MDA cell line in the presence of 0.5 nM R1881 - cell viability counter screen (AID 1259242); further: nearly all actives have a fitted effect of over 45% in size
Summary of the method: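 qHTS format. MDA-kb2 (MMTV-luc, AR/GR responsive) + cpd + 0.5 nM R1881 final, 16 hr 37C/0% CO2 → CellTiter-Fluor 30 min → fluorescence intensity.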

[10] = target: Androgen receptor (Homo sapiens) (UniProt P10275); test: qHTS assay to identify small molecule antagonists of the androgen receptor (AR) signaling pathway using the MDA cell line in the presence of 0.5 nM R1881 (AID 1259243); further: nearly all actives have a fitted effect of over 50% in size
Sequence of Androgen receptor (Homo sapiens) (P10275 whole entry, looked up): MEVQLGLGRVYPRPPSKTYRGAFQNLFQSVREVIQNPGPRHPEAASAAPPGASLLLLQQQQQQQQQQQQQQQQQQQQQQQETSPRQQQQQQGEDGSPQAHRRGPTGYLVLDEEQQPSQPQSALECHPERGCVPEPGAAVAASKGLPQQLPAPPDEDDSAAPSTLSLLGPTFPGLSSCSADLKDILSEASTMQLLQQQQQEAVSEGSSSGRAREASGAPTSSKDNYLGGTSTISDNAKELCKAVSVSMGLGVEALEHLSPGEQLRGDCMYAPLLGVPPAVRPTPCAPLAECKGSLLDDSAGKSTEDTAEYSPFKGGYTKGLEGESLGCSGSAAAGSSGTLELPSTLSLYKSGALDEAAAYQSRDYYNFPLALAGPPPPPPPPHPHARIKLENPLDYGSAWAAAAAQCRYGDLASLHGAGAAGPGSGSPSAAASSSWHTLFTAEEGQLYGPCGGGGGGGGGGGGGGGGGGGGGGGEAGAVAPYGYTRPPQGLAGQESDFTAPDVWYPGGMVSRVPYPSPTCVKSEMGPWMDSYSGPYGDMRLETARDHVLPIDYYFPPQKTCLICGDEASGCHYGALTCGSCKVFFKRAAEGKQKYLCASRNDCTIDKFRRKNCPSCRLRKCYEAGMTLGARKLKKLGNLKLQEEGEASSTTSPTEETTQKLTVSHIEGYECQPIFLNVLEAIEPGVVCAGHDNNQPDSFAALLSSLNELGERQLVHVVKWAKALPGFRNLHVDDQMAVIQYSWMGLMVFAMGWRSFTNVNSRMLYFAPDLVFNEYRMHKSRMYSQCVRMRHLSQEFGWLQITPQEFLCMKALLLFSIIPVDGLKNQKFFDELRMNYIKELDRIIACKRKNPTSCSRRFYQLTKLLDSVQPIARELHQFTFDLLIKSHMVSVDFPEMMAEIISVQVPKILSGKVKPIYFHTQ
Summary of the method: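 Antagonist mode quantitative HTS in MDA-kb2 MMTV-luciferase cells, agonist R1881 at 0.5 nM final, 16 hr exposure at 37C and 0% CO2, luminescent detection.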

[11] = target: Estrogen receptor (Homo sapiens) (UniProt P03372); test: qHTS assay to identify small molecule antagonists of the estrogen receptor alpha (ER-alpha) signaling pathway using the BG1 cell line in the presence of 0.1 nM 17-beta-estradiol (AID 1259244); further: nearly all actives have a fitted effect of over 50% in size; further: potency means the concentration at half of the fitted maximal effect
Sequence of Estrogen receptor (Homo sapiens) (P03372 whole entry, looked up): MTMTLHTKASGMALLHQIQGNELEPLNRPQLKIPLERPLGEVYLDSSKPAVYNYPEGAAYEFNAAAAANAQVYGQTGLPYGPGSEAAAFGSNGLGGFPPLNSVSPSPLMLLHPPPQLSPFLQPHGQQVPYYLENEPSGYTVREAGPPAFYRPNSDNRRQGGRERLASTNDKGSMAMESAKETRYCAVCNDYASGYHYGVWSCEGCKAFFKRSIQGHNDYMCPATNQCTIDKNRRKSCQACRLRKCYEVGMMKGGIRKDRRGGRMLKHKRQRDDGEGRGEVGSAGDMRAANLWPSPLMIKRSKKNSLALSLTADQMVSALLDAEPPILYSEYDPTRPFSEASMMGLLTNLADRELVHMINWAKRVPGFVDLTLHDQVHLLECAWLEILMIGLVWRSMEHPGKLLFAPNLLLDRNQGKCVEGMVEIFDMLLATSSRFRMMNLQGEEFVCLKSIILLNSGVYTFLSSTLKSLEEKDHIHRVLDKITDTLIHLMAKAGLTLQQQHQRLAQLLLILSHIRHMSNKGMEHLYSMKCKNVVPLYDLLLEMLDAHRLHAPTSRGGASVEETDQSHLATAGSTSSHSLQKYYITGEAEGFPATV
Summary of the method: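 Reporter is a stably transfected luciferase under four estrogen responsive elements in VM7Luc4E2 cells expressing native full-length ER-alpha; inhibition of 0.1 nM (final) 17beta-estradiol-driven signal over 22 h is read by luminescence.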

[12] = qHTS assay to identify small molecule phospholipidosis (PLD) inducers (AID 1259344; active means well fitted curve in the direction sought with a large enough effect; an effect the other way counts as inactive or inconclusive)
Summary of the method: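 Image-based: LipidTOX Red pit count/intensity per well and per cell; HepG2, 24 h compound at 37 C, PFA fixation, Hoechst counterstain.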

[13] = qHTS assay to identify small molecule HDAC inhibitors (AID 1259364);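 further: wild-type HCT-116 cells with endogenous class I/II HDAC activity; top concentration of the series differs between compounds; nearly all actives have a fitted effect of over 45% in size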
Summary of the method: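 Quantitative high-throughput format: overnight-seeded HCT-116 cells got compounds for 2 hr at 37C; HDAC-Glo I/II reagent added, 30 min RT, luminescence measured.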

[14] = qHTS assay to identify small molecule HDAC inhibitors - cell viability counter screen (AID 1259365)
Summary of the method: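 HCT-116 (wild type), 1,500 cells/well, overnight 37C/5% CO2; compound in DMSO 2hr; CellTiter-Glo 30min RT; luminescence read.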

[15] = qHTS assay to identify small molecule agonists of the sonic hedgehog signaling (Shh) pathway - cell viability counter screen (AID 1259366); further: nearly all actives have a fitted effect of over 50% in size
Summary of the method: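 CellTiter-Fluor fluorescence read-out, 1 hr at 37C, added after 23hr compound exposure. Cells: 3T3 Gli1-Luc, an NIH/3T3 clone with stably integrated Gli1-Luc reporter, plated 4hr before compound.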

[16] = qHTS assay to identify small molecule antagonists of the sonic hedgehog signaling (Shh) pathway - cell viability counter screen (AID 1259367); further: nearly all actives have a fitted effect of over 55% in size
Summary of the method: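 Tox21 library chemicals were tested on a Gli1-Luc NIH/3T3 clone (2,000 cells/well) stimulated by conditioned medium; viability was quantified as fluorescence from CellTiter-Fluor reagent added at 23 hr.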

[17] = qHTS assay to identify small molecule agonists of the sonic hedgehog signaling (Shh) pathway (AID 1259368; calls by dose curve;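 further: NIH/3T3-derived 3T3Gli1-Luc cells carrying a stable Gli1-driven firefly luciferase reporter; series mostly up to about 92 µM; nearly all actives have a fitted effect of over 15% in size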)
Summary of the method: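 Quantitative high-throughput format using a Gli1-driven firefly luciferase reporter line derived from NIH/3T3 cells. After a 24 hr compound treatment at 37 C and 5% CO2, luminescence reported Gli1 response element activity.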

[18] = A CellTox Green Cytotoxicity Assay to monitor cytotoxicity in HepG2 cells - 8 hour (AID 1224890); further: nearly all actives have a fitted effect of over 45% in size
Summary of the method: as §2

[19] = A CellTox Green Cytotoxicity Assay to monitor cytotoxicity in HepG2 cells - 32 hour (AID 1224883); further: nearly all actives have a fitted effect of over 50% in size
Summary of the method: as §2

[20] = qHTS RealTime-Glo MT Cell Viability Assay in HepG2 cells - 16 hour (AID 1224885); further: nearly all actives have a fitted effect of over 50% in size
Summary of the method: as §3

SMILES	Potency [1]	Potency [2]	Potency [3]	Potency [4]	Potency [5]	Potency [6]	Potency [7]	Potency [8]	Potency [9]	Potency [10]	Potency [11]	Potency [12]	Potency [13]	outcome [14]	Potency [15]	Potency [16]	outcome [17]	Potency [18]	Potency [19]	Potency [20]
O=C(O)[C@@H]1[C@H]2C[C@H]3c4[nH]c5ccccc5c4CCN3C[C@@H]2CC[C@@H]1O	inactive	10.7 µM (active)	inactive	inactive	inactive	inactive	inactive	inactive	inactive	inactive	inactive	inactive	inactive	inactive	inactive	inactive	inactive	–	–	–
Nc1ccc(C(=O)N2CC3CC(CN(Cc4ccccc4)C3)C2)cc1	inactive	inactive	inactive	inactive	inactive	–	inactive	–	inactive	–	inactive	–	inactive	–	inactive	inactive	inactive	inactive	–	–
Cc1ccccn1	inactive	inactive	inactive	inactive	inactive	inactive	inactive	–	–	–	–	inactive	inactive	inactive	inactive	inactive	inactive	inactive	–	–
CCN(CC)C(C)=O	–	inactive	inactive	inactive	inactive	inactive	inactive	inactive	–	–	–	–	inactive	inactive	inactive	–	inactive	inactive	inactive	inactive
Nc1nc(N)c(-c2ccccc2)s1	inactive	inactive	inactive	inactive	–	inactive	inactive	inactive	inactive	–	–	inactive	inactive	inactive	inactive	–	inactive	inactive	–	inactive
COC(=O)C(C)=O	–	inactive	inactive	inactive	inactive	inactive	inactive	inactive	inactive	–	inactive	–	inactive	inactive	inactive	–	inactive	inactive	inactive	inactive
CC(Cc1cccc(C(F)(F)F)c1)NCCOC(=O)c1ccccc1 (configuration not stated)	21.3 µM (active)	inactive	inactive	–	–	inactive	inactive	inactive	inactive	–	–	inactive	inactive	inactive	inactive	inactive	inactive	–	–	inactive
CN(C(=O)CCCOc1ccc2[nH]c(=O)ccc2c1)C1CCCCC1	inactive	inactive	inactive	–	–	inactive	inactive	inactive	inactive	–	–	inactive	inactive	inactive	inactive	inactive	inactive	inactive	–	inactive
Cc1cccc(Oc2ccccc2)c1	inactive	inactive	inactive	47.8 µM (active)	inactive	inactive	inactive	inactive	–	–	66.8 µM (active)	–	inactive	–	inactive	inactive	inactive	inactive	–	–
